Source: PubChem BioAssay (The Scripps Research Institute Molecular Screening Center)
Hits are enriched below; roughly 1.9% of the tested compounds scored in any of these assays.
PLCg1 inh: inhibitors of human phospholipase C gamma1. 370,000 tested, 0.84% active. inhibition, % at 12.2 µM. purified PLC-gamma1, fluorogenic substrate, fluorescence; in the data active means inhibition above about 9.5%
MsrA inh: inhibitors of bovine MsrA. purified bovine MsrA, absorbance read-out. inhibition, % at 15.5 µM. 360,000 tested, 0.75% active. AID 651718; in the data active means inhibition above about 4.5%;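 further: 0% = vehicle wells with enzyme and 100% = reference inhibitor wells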
MsrA act: activators of bovine methionine sulfoxide reductase A; purified bovine MsrA, absorbance read-out; activation, % at 10.6 µM; 360,000 tested, 0.3% active; AID 602163; in the data active means activation above about 7.5%;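 further: 0% = vehicle and 100% = reference activator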
PLCb3 inh: blocks human PLC-beta3 enzyme activity; Q01970; Purified PLC-beta3, fluorogenic substrate, fluorescence; inhibition, % at 12.2 µM; 370,000 tested, 0.18% active; AID 720704;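 further: 0% = median of compound wells on plate and 100% = full blocker control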
PLCg1 ctr: inhibits human PLC-gamma1 in PLC-beta3 counter-screen | shares compounds with PLCg1 inh | purified PLC-gamma1, fluorogenic substrate, fluorescence | inhibition, % at 12.3 µM | 3,300 tested, 3.1% active | AID 743258; in the data active means inhibition above about 9.5%
PLCbeta3 conf: confirmation of human PLC-beta3 inhibitors. shares compounds with PLCg1 inh. purified PLC-beta3, fluorogenic substrate fluorescence. inhibition, % at 12.3 µM. 3,300 tested, 1% active. AID 743261
Active calls of the source: *; nt = no result shown. Unless noted, no stated cut-off is given here; in the data, active means inhibition above about 11%; inactive means the rest.

SMILES	PLCg1 inh	MsrA inh	MsrA act	PLCb3 inh	PLCg1 ctr	PLCbeta3 conf
COCC1CCN(C(=O)c2ccc(OC3CCN(Cc4ccccn4)CC3)cc2)C1 (stereo unspecified)	2	0	-4	-5	nt	nt
Cc1ccc2[nH]c(O)c(N=NC(=O)CCc3ccccc3)c2c1Br	9.9*	0	-3	5	-7	-2
CC(C)CNC(=O)c1cc([N+](=O)[O-])ccc1N1CCOCC1	11*	1	-4	5	-9	-5
Cc1cc(=O)oc(C)c1C(=O)Nc1cccc2ccccc12	2	-1	-2	4	nt	nt
CC1(C)CC(=O)C(C(N)=NC(=O)c2ccccc2)=C(O)C1	-1	-1	-2	-3	nt	nt
NC(=O)CC[C@H](NC(=O)c1ccc(F)cc1)C(=O)OCC(=O)NCc1ccc(F)cc1	10*	2	-2	4	-2	-2
CC(=O)c1c(C)[nH]c(C(=O)Nc2cccc(C#N)c2)c1C	9.8*	1	-3	-3	-16	-15
CSc1ccccc1NC(=O)Cn1c(-c2cscn2)nc2ccccc21	9.8*	1	-10	8	-7	0
Cc1ccc(S(=O)(=O)N2CCC(C(=O)N3Cc4ccccc4C3)CC2)cc1	10*	1	-3	2	-5	-1
C[C@@H]1CN([C@@H](C)CO)C(=O)CCCn2cc(nn2)CO[C@H]1CN(C)S(=O)(=O)c1ccc2c(c1)OCCCO2	0	0	-6	0	nt	nt
CCn1c(COc2ccccc2C)nnc1SCC(=O)N1CCCCC1	14*	0	-1	1	-3	-2
O=C(CCc1ccccc1)N1CCCC(Nc2ccc(F)cc2)C1 (stereo unspecified)	11*	2	-2	1	-1	2
C=CCN1C(=O)[C@H](CC(=O)NCc2ccccc2)[C@@]2(C(=O)OCC)CCCC=C12	1	nt	nt	1	nt	nt
Fc1ccccc1N1CCN(CC2CC3C=CC2C3)CC1 (stereo unspecified)	12*	1	-1	11*	-3	0
CC(=O)Nc1nnc(SCC(=O)NCCOc2ccccc2)s1	9.9*	0	-1	2	-5	0
CCCCNC(=O)CSc1nc2ccccc2c(=O)n1CC1COc2ccccc2O1 (stereo unspecified)	13*	2	-12	7	3	2
O=C(OCC(=O)C12CC3CC(CC(C3)C1)C2)c1ccccn1	5	0	-4	-1	nt	nt
CC(C)(C)NC(=O)C1(C)CCC(=O)N1CC(F)(F)F (stereo unspecified)	4	0	-7	-2	nt	nt
O=C(Nc1c(C(=O)N2CCOCC2)cnn1-c1ccccc1)c1ccc(F)cc1	-2	0	-6	-9	nt	nt
COC(=O)c1cc2c(c3c4cc(C)ccc4n(S(=O)(=O)c4ccc(OC)cc4)c13)C(=O)N(Cc1ccccc1OC)C2	-9	0	nt	-13	nt	nt
COc1ccc(C(=O)Nc2ccc3c(c2)nc(CN2CCN(C(C)=O)CC2)n3C)cc1	8	2	-4	11*	0	-1
CCSc1cc(N2CCCC2)nc(-c2ccc(F)cc2)n1	9	1	-5	11*	-6	-4
O=C(CSc1nnc(-c2ccccn2)n1-c1ccccc1)Nc1ccc(OCc2ccccc2)cc1	1	nt	nt	-2	nt	nt
COc1ccc(NC(=O)c2cc(C3CCCCN3C(=O)c3cc(F)ccc3C)on2)c(C)c1 (stereo unspecified)	9.7*	0	-6	3	-4	-3
O=C(OC12CCCN(C1)/C(=C/c1ccncc1)C2)c1ccc(F)cc1 (stereo unspecified)	-4	nt	nt	-8	nt	nt
SMILES	PLCg1 inh	MsrA inh	MsrA act	PLCb3 inh	PLCg1 ctr	PLCbeta3 conf
Cc1cccc(C)c1Nc1ncnc2ccccc12	9.7*	2	-2	0	-3	-1
CC(C)[C@H]1/C(=C/C2CC2)N2C(=O)C[C@H](c3ccccc3)N=C2N1C	-9	nt	nt	-8	nt	nt
CC(=O)c1ccc(S(=O)(=O)NC2CC(=O)N(c3ccc(Cl)cc3)C2)cc1 (stereo unspecified)	0	-1	0	3	nt	nt
O=C(Nc1cccc(Cl)c1)c1csc(COCCO)n1	10.0*	0	-6	3	-6	-104
CN(C)CCOc1ccc2c(c1)C(=O)C(=Cc1ncc([N+](=O)[O-])n1C)C2	4	2	-4	4	nt	nt
CC(C)C[C@H](NC(C)(C)C(=O)NC1CCCCC1)C(=O)NCC(c1ccccc1)c1ccccc1	1	nt	nt	4	nt	nt
O=C(O)CCC(=O)Nc1ccc(Br)cn1	10*	0	-3	3	-4	-12
C1=CC2CC1CC2CN1CCN(Cc2ccccc2)CC1 (stereo unspecified)	1	0	-9	1	nt	nt
CN(C)/C=C(/C(=O)c1ccccc1)n1cncn1	6	-1	-2	5	nt	nt
CC(=O)NCCSc1ccc(S(=O)(=O)N2CCCC2)cn1	0	1	-4	-13	nt	nt
COC(=O)C(C)(C)NC(=O)c1cccs1	-4	-1	-1	-1	nt	nt
CN1CCN(NC(=O)c2ccc(Cl)s2)CC1	9.8*	0	-8	-11	-2	3
Nc1[nH]c(C(=O)c2ccc(Cl)cc2)c(-c2ccc(Br)cc2)c1C(=O)NCCc1c[nH]c2ccccc12	-5	0	nt	-7	nt	nt
O=C(CCn1c(=S)oc2ccccc21)NC1CCCCCCC1	10.0*	2	-4	-1	-4	0
COc1ccc(Cc2nnc(NC(=O)C3CC(=O)N(c4ccc(OC)cc4)C3)s2)cc1 (stereo unspecified)	0	1	3	-11	nt	nt
COc1ccc(CCNC(=O)C/C(C)=N/NC(=O)C2CCCCC2)cc1OC	2	0	-9	-1	nt	nt
COc1ccc(N2CC(C(=O)Nc3cccc(C)n3)CC2=O)cc1 (stereo unspecified)	10*	-1	-4	1	-5	-2
COc1ccc(Cn2nnnc2C(C(C)C)N(Cc2ccco2)Cc2cccs2)cc1 (stereo unspecified)	14*	2	-1	14*	-2	-1
CCOC(CNCc1cc(C)c2[nH]c3ccccc3c2c1C)OCC	-3	-1	-9	-3	nt	nt
COc1cc(N(C)C)ccc1C=c1c2ccccc2n2c1cc(-c1ccccc1)[n+]2C	-14	0	4	-23	nt	nt
O=C(NNC(=O)c1ccncc1)Nc1ccc(N=Nc2ccccc2)cc1	12*	3	-6	0	7	9
COc1ccc(CCNC(=O)Cc2ccc(NS(=O)(=O)c3ccc(F)cc3)cc2)cc1OC	1	0	-2	-5	nt	nt
O=C(NCc1cccs1)C1CCCN(S(=O)(=O)c2cccc3ccccc23)C1 (stereo unspecified)	4	nt	nt	3	nt	nt
Cc1ccc(C(C)C)c(OCCNCc2ccccc2)c1	3	-1	-1	2	nt	nt
